LDHA inh = inhibitors of human lactate dehydrogenase A; purified LDHA, NADH/diaphorase-resazurin fluorescence; stronger effect = lower value; activity change, % (values are at about 110 or 230 µM); 0.15% of 480,000 active; in the data active = activity change below about -30%;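 note: plate controls were DMSO wells for no effect and wells without enzyme for full effect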
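Resorufin fluorescence (ex540/em590), read at 0 and 20 min after diaphorase/resazurin addition, reports the NADH left after a 5 min room-temperature reaction of 2 nM human LDH5 with 0.06 mM NADH and 0.2 mM pyruvate.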
TRHR ag = activates the human TRH receptor; P34981; activation, % at 2 µM; TRHR cells, calcium flux fluo-8, FDSS agonist mode; 0.18% of 360,000 active; AID 493084; note: 0% is about no effect
Target sequence (P34981 whole entry, looked up): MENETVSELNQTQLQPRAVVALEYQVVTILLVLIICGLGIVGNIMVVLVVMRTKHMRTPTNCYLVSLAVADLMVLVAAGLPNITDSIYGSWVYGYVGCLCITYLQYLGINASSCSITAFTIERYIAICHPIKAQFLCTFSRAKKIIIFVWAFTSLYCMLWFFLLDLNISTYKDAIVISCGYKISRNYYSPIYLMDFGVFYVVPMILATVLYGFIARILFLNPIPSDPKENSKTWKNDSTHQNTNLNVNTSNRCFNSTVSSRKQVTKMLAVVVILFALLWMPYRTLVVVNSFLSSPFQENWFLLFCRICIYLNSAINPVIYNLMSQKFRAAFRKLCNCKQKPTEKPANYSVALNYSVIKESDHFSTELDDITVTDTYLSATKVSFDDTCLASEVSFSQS
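In this calcium-flux screen, cells bearing human TRHR are dye-loaded with fluo-8, baselined for 10 cycles, then exposed to library compounds; positive kinetic calcium responses during the agonist phase mark hits, with TRH as control.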
D1 antagonist = human D1 dopamine receptor antagonism; P21728; HEK293 TREx D1 cells, calcium flux, dopamine EC80; stronger effect = lower value; activity change, negative = inhibition, % at 10 µM; 3.2% of 360,000 active; in the data active = activity change below about -30%; note: % is set by controls: 0 for no effect and ±100 for the full control effect
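Antagonism measured as reduced calcium response to an EC80 dopamine addition following 180 s compound pre-read; cells were inducible HEK293 Trex D1 plated overnight at 30 C, read kinetically at 1 cycle/sec.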
D1 ag = activates the human D1 dopamine receptor | activation, % at 2 µM | HEK293 T-REx D1 cells, calcium flux, agonist mode | 1% of 360,000 active | P21728; note: 0% is about no effect
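Tetracycline-induced HEK293 TREx D1 cells, force-coupled to calcium signalling, were dye-loaded with a no-wash calcium kit. Compound was pin-added after a 10 s baseline. Fluorescence was read kinetically at 1 cycle/s for 180 s, with calcium rises flagged as agonism.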
D1 potentiator = human D1 dopamine receptor positive modulation | HEK293 TREx D1 cells, calcium flux, dopamine EC20 potentiation | 0.036% of 360,000 active | potentiation, % at 10 µM | AID 504651; in the data active = potentiation above about 30%; note: 0% is about no effect
TRHR enhancer = allosterically enhances the human TRH receptor; P34981; TRHR cells, fluo-8 calcium fluorescence, EC20 TRH enhancement; enhancement, % at 2 µM; 0.66% of 360,000 active; in the data active = enhancement above about 30%; note: 0% is about no effect
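TRHR-expressing cells loaded with fluo-8 calcium dye were read kinetically (ex 480/em 530) during compound addition, then stimulated with an EC20 of TRH (10 nM final). Enhancement of the Gq-mediated intracellular calcium response was scored.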
* = called active by the depositor; x = no result given; ! = not active in a repeat. Only some compounds are listed: those with a hit (about 3.6% of all), similar ones and a draw of the others. Cut-off read from the data, not from the text of the source, unless noted: active = activation above about 30%; inactive = the rest.

SMILES	LDHA inh	TRHR ag	D1 antagonist	D1 ag	D1 potentiator	TRHR enhancer
O=C(COC(=O)/C=C/c1cccs1)Nc1ccc2ccccc2c1	-3	1	-35*	1	-3	3
Cc1ccc(-c2cc(C(=O)O)c3cc(Cl)ccc3n2)o1	8	x	x	x	x	x
NC(=O)CC(NC(=O)Cc1ccc(Br)cc1)c1ccc(NCCN2CCCC2)c([N+](=O)[O-])c1 (stereo unspecified)	-9	0	-1	0	-3	2
COc1cccc(NC(=O)c2ccccc2-c2nc(-c3ccccc3)no2)c1	-1	0	-16	3	-8	1
C=CCNc1ncnc2c1[nH]c1ccc(C)cc12	-4	0	-32*	12	-8	-5
Cc1ccc2c(C)nc(Nc3nc(CSc4nc5ccccc5s4)cc(=O)[nH]3)nc2c1	-5	x	x	x	x	x
COc1ccc(/C=C/C(=O)Oc2ccc(C(C)=O)cc2)cc1	1	x	x	x	x	x
CCOC(=O)C1(Cc2cccc(OC)c2)CCN(CCO)CC1	-5	-1	-1	2	-7	-6
Cc1ccc(N2CCN(C(=O)c3noc4c3CCc3sccc3-4)CC2)c(C)c1	14	x	x	x	x	x
CCCN1CCC(NC(=O)C23CC4CC(CC(C4)C2)C3)CC1	4	x	x	x	x	x
CCOC(=O)N1CCc2c(sc3c2c(=O)n(Cc2ccccc2)c(=O)n3Cc2cc(C)ccc2C)C1	-9	0	4	1	-3	5
Oc1ccccc1Nc1nc2ccccc2n2nnnc12	3	8	-19	42*	-2	1
Cc1ccc(-n2ncc3c(=O)n(-c4ccc(F)c(Cl)c4)c(C)nc32)cc1	-1	x	x	x	x	x
Cc1noc(C)c1-c1ccc2ncnc(NCc3cccc(-c4ccccc4)c3)c2c1	x	1	-34*	16	-6	1
CC(C)NC(=NCc1ccc(Cl)cc1Cl)Nc1ccccc1	-1	15	-12	46*	-5	-2
CCOCCCNC(=O)CSCc1nc(-c2ccc(C)cc2)oc1C	-34*	x	x	x	x	x
Cc1ccc(C(=O)Nc2ccc(C(O)(C(F)(F)F)C(F)(F)F)cc2)cc1	11	x	x	x	x	x
COc1cc(CN(C)CCc2ccccn2)cc(OC)c1OC	-31*	-1	5	-2	-5	0
COc1ccc(-c2[nH]ncc2/C=N\NS(=O)(=O)c2ccc(Cl)cc2)cc1	-7	0	-42*	3	-5	1
CCCCCc1c(C)nc(Nc2ccc(F)cc2)[nH]c1=O	0	5	-29	21	-7	-8
Cc1nc(CSc2nnc(C)s2)cs1	1	0	-42*	1	-2	1
CCOC(=O)/C(C#N)=C\c1ccc(N)cc1	9	x	x	x	x	x
COc1ccc(OCCOC(=O)c2[nH]c3c(c2C)C(=O)CCC3)cc1	4	x	x	x	x	x
Cc1ccc(CNC(=O)c2cccnc2Sc2cccc(Cl)c2)cc1	1	6	19	46*	-6	1
COc1cc(CN2CCN(Cc3ccc(SC)cc3)CC2)cc(OC)c1O	1	1	1	0	-5	5
SMILES	LDHA inh	TRHR ag	D1 antagonist	D1 ag	D1 potentiator	TRHR enhancer
COc1cccc(-c2nc3c(C#N)c[nH]n3c2NC2CCCCC2)c1	1	0	-37*	3	-2	-10
Cc1ccc(NC(=O)C(OC(=O)c2ccc(F)cc2)c2ccccc2)cc1Cl (stereo unspecified)	2	2	-1	7	0	7
CC(=O)c1ccc(S(=O)(=O)NCc2cccnc2)cc1	-1	0	-25	2	4	5
O=c1cc(N2CCN(c3ccc(F)cc3)CC2)[nH]c(=O)n1-c1ccc(Br)cc1	1	0	-40*	1	-1	-1
O=C(N/N=C/c1cccs1)c1cc(-c2ccccc2)nc2ccccc12	-3	x	x	x	x	x
Clc1ccc(CN2CCN(c3ncccn3)CC2)c(Cl)c1	-10	-1	-37*	7	-4	-4
Clc1ccccc1Cn1nnc(-c2ccccc2)n1	-7	-1	-35*	18	-12	2
O=C(OCC#CCSc1nnc(-c2cccc3ccccc23)o1)c1ccco1	4	-1	3	32*!	5	8
COc1ccc(CN2CCN(Cc3ccc(Br)cc3)CC2)c(OC)c1OC	-30*	-1	14	5	2	-1

From PubChem BioAssay
